For 101 molecules, inhibition results are on record in PubChem BioAssay AID504734 (The Scripps Research Institute Molecular Screening Center, 2011).

Out of some 340,000 compounds screened, about 730 (0.21%) were called active.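 Rule for the calls: active = inhibition above the mean over all tested compounds plus 3 SD (cut at about 21% in these data); inactive = the rest.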 The sample as a whole holds a higher share of actives than the screen did.

What is called inhibition is the change of the read-out against control, counted positive when it falls.

This assay deals with Toll-like receptor 9 (Homo sapiens) + Myeloid differentiation primary response protein MyD88 (Homo sapiens) (UniProt Q9NR96+Q99836). Briefly: disruptors of TLR9 binding to MyD88 – cell-based, CHO, BLA complementation, fluorescence, primary screen (AID 504734).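 Note: 0% = DMSO only wells and 100% = clavulanate BLA inhibitor control wells.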 Particulars: CHO BLA complementation TLR9-MyD88, CCF4 FRET ratio; at 4.98 µM; active compounds read high.
Toll-like receptor 9 (Homo sapiens) + Myeloid differentiation primary response protein MyD88 (Homo sapiens), sequence (Q99836 whole entry, looked up): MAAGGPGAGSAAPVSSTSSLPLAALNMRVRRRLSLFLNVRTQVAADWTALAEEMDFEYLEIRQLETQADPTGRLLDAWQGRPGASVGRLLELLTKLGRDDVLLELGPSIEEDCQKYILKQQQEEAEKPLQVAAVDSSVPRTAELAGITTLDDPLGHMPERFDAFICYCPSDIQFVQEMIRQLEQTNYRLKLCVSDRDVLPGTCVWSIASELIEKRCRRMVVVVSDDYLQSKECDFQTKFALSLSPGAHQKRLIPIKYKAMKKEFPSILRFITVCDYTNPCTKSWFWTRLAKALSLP
Toll-like receptor 9 (Homo sapiens) + Myeloid differentiation primary response protein MyD88 (Homo sapiens), sequence (Q9NR96 whole entry, looked up): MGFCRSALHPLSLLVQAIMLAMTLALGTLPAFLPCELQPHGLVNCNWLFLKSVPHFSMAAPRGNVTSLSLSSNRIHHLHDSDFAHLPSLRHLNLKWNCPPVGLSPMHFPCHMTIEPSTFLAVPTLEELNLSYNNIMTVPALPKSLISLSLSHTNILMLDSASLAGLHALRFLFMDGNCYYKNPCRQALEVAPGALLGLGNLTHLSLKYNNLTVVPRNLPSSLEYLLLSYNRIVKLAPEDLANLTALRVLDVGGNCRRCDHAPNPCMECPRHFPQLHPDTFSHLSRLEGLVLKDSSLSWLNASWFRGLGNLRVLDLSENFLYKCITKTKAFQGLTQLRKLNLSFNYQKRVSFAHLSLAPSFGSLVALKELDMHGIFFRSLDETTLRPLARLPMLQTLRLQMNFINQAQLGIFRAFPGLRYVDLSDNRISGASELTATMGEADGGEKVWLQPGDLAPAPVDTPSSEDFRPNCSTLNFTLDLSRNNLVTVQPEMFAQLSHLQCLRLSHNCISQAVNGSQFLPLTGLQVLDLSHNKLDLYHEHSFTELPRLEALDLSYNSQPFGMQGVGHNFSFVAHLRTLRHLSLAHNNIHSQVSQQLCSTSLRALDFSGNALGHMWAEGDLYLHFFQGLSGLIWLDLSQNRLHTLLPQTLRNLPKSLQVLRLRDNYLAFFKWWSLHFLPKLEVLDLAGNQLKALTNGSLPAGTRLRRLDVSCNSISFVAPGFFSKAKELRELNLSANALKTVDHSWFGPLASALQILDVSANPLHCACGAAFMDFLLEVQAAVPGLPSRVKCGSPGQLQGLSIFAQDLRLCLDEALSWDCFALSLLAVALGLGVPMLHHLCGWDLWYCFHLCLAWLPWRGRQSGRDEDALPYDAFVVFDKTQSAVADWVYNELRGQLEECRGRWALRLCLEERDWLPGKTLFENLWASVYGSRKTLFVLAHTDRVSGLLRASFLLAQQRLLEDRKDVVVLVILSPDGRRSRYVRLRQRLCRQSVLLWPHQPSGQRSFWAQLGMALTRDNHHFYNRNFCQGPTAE
`C[C@@H]1CN([C@@H](C)CO)S(=O)(=O)c2ccc(-c3ccc(C(=O)N(C)C)cc3)cc2O[C@@H]1CN(C)Cc1ccccc1C(=O)O`: the inhibition is -6.78% (inactive).

Turning to `CC1CC(C)CN(S(=O)(=O)c2cccc(C(=O)N3C(=O)c4cccc(N)c4C3=O)c2)C1` (stereo unspecified), the inhibition is -15.2% (inactive). Under `C[C@H]1Cn2cnc(C(=O)N[C@H](C)c3ccccc3)c2C(=O)N1` stands -9.33% (inactive). `O=C(Nc1ccccc1Cl)/C(Cl)=C(\Cl)S(=O)c1ccccc1` (stereo unspecified): the inhibition was 23.8% (active). The result for `CC1CN(Cc2ccccc2)C(=S)NC1=O` (stereo unspecified) reads -6.13% (inactive); that for `Cc1nc2ccccn2c(=O)c1NC(=O)c1ccc(Br)o1`, -8.57% (inactive). The result for `O=Cc1cn(-c2ccccc2)nc1-c1ccccn1` reads -5.05% (inactive); that for `CC1(C)CCc2nc(SCc3ccccc3)c(C#N)cc2C1`, -6.7% (inactive).

For `O=C(COC(=O)/C=C/c1ccc(Cl)cc1)NC1CCS(=O)(=O)C1` (stereo unspecified), the inhibition was -13.5% (inactive). Under `O=C(O)COc1ccc(/C=N/O)cc1Br` stands 7.44% (inactive); under `C[n+]1ccc(C(=O)NCc2ccccc2)cc1`, -10.2% (inactive); under `COc1ccccc1C1CCN(c2ccc([N+](=O)[O-])cn2)CC1`, -2.92% (inactive). With `CCOc1cc(/C=N/NC(=O)c2c(C)nc3ccc(Cl)cn23)ccc1O`, the inhibition was -2.46% (inactive). The result for `CC(=O)Nc1ccc(SCC(=O)NC(=O)c2ccc(Cl)cc2)cc1` reads -11.6% (inactive); that for `CC1CCCC(C)N1C(=O)COC(=O)c1ccccc1C(=O)c1ccccc1` (stereo unspecified), -3.35% (inactive). Under `Cn1ncc([N+](=O)[O-])c1C(=O)Nc1cc(Cl)ccc1Cl` stands -11.5% (inactive); under `CS(=O)(=O)c1sc2nc(-c3ccccc3)cc(-c3ccccc3)c2c1N`, 21.5% (active). The result for `COCCCn1c(C(=O)NC2CCCCC2)cc2c(=O)n3cccc(C)c3nc21` reads -12.6% (inactive); that for `CC1(C)CN(Cc2cccnc2)C(=O)[C@H]1CC(=O)Nc1ccc(Br)cc1`, -3.44% (inactive); that for `C#CCN(C[C@H]1[C@H](OC(=O)NC2CCCC2)[C@H](OC(=O)NC2CCCC2)C[C@H]2C(=O)N(c3ccccc3)C(=O)[C@@H]12)S(=O)(=O)c1ccc(C)cc1`, -5.56% (inactive). For the molecule `COc1ccc(C2CC(c3ccc(C)cc3)Nc3ncnn32)cc1` (stereo unspecified), the inhibition is 1.5% (inactive). Take `COc1cc(/C=C(\C#N)c2nc3c(s2)CC(C)CC3)ccc1O` (stereo unspecified): the inhibition was 21.5% (active). Consider `O=[N+]([O-])c1ccc(C(S(=O)(=O)Cc2ccccc2)S(=O)(=O)Cc2ccccc2)cc1`, for which the inhibition is 2.65% (inactive). Under `Cc1cc(Cl)ccc1C(=O)C1CCCN(C(=O)c2ccc3c(c2)OCO3)C1` (stereo unspecified) stands -4.99% (inactive); under `Cc1cc(C)cc(OCC(=O)NNC(=O)CCN2C(=O)c3ccccc3C2=O)c1`, -3.37% (inactive). Consider `CC1(C)CC(=O)C(C2c3ccccc3S(=O)(=O)c3ccccc32)C(=O)C1`, for which the inhibition is 22.1% (active). For the molecule `CCN(CC(=O)Nc1ccc(NC(C)=O)cc1)C(=O)C1CC(=O)N(c2ccc3c(c2)OCCO3)C1` (stereo unspecified), the inhibition was -3.12% (inactive).

On to `CC(=O)COc1ccc2c(-c3ccccc3)cc(=O)oc2c1`, for which the inhibition was 3.27% (inactive).

With `Nc1nnc(SCC(=O)Nc2ccc3nc(SCC(=O)Nc4ccccc4)sc3c2)s1`, the inhibition is 0.67% (inactive). Under `Cc1ccc2cccc([N+](=O)[O-])c2n1` stands 4.24% (inactive); under `O=C(Nc1cccc2ccccc12)NC1CC1`, 2.15% (inactive). Under `Cc1cc(Nc2ccc(C)c(C)c2)n2ncnc2n1` stands -6.42% (inactive); under `COc1ccc(-c2cc(C(F)(F)F)nc(S(C)(=O)=O)n2)cc1OC`, 27.6% (active); under `Cc1cc2cc3n(c2nn1)N=C(Cl)CC3`, -2.59% (inactive). As for `Cc1sc2ncnc(SCC(=O)NC3CCS(=O)(=O)C3)c2c1C` (stereo unspecified), the inhibition is -4.28% (inactive). Under `CN=c1scc(-c2cc(OC)ccc2OC)n1/N=C/c1c(C)[nH]c2ccccc12` stands 6.42% (inactive); under `COc1ccc(-c2nn(-c3ccccc3)cc2/C=N/Nc2ccccn2)cc1OC`, 27.6% (active). Under `CSc1ncccc1C(=O)N1CCCC(Nc2ccc(F)c(F)c2)C1` (stereo unspecified) stands -7.83% (inactive); under `O=C(NCCc1cccc(F)c1)C1CC(O)CN1C(=O)Nc1ccccc1` (stereo unspecified), -5.73% (inactive); under `Nc1cc(=O)c2[nH]cnc2[nH]1`, 2.53% (inactive).

As for `CC1(c2cccc(Br)c2)NC(=O)N(CC(=O)NCCC2=CCCCC2)C1=O` (stereo unspecified), the inhibition was 3.69% (inactive). Under `COc1ccccc1N1N=C(c2cccs2)CC1c1ccccc1` (stereo unspecified) stands 38.6% (active); under `O=C(COC(=O)c1c2c(nc3ccccc13)CCCC2)c1ccc(Br)s1`, -5.16% (inactive). The result for `C=CCN1CCN(c2ccncc2S(=O)(=O)N2CCN(C)CC2)CC1` reads 9.55% (inactive).

Regarding `S=C(NN=Cc1ccccn1)Nc1ccccn1`, the inhibition is 10.2% (inactive). The result for `C[C@H](CO)N1C[C@H](C)[C@@H](CN(C)C(=O)c2cnccn2)Oc2ncc(Br)cc2C1=O` reads -6.82% (inactive); that for `CN(Cc1ccccc1)C(=O)c1cccc(C(=O)N(C)Cc2ccccc2)c1`, -10.2% (inactive).

With `Cc1cccc(COc2ccccc2/C=N/Nc2ccc([N+](=O)[O-])cc2)c1`, the inhibition is 21.7% (active). Consider `Cc1cccc(NC(=O)c2nc(S(=O)(=O)Cc3ccccc3)ncc2Cl)c1`, for which the inhibition is 48.7% (active). Take `Nc1cccc(-c2cc(-c3ccccc3)nc(-c3cccc(N)c3)n2)c1`: the inhibition is 4.91% (inactive). Turning to `CCn1c(SCC(=O)N2CCCC2=O)nc2ccccc21`, the inhibition is -8.17% (inactive).

Consider `CCOC(=O)c1c(NC(=S)SC)sc(C(=O)N2CCc3ccccc3C2)c1C`, for which the inhibition was -0.74% (inactive). Turning to `Fc1ccc(N2N=C(c3cccs3)CC2c2ccco2)c(F)c1` (stereo unspecified), the inhibition was 1.6% (inactive). Under `COc1ccc(NC(=O)CSc2nnnn2-c2cccc(OC)c2)cc1` stands 13.5% (inactive). Under `Cc1cccc(CS(=O)(=O)c2ncc(Cl)c(C(=O)Nc3ccc(F)cc3)n2)c1` stands 35.3% (active).

Turning to `COc1cccc(C=CC(=O)C=CC=Cc2ccccc2)c1`, the inhibition is -5.47% (inactive). Under `CN(O)C(=S)c1ccccc1` stands 21.8% (active); under `CCN(CC)CCCC(C)n1c2nc(=O)[nH]c(=O)c-2nc2cc(Cl)ccc21` (stereo unspecified), 22.6% (active); under `CN(c1ccccc1)S(=O)(=O)c1ccc(C(=O)NCc2cccnc2)cc1`, 7.85% (inactive). Under `Clc1ccc2c(c1)C1=C(C(c3ccncc3)O2)C(c2ccc(Br)cc2)n2ncnc2N1` (stereo unspecified) stands -8.31% (inactive); under `CSc1nnc(NC(=O)c2nc(S(=O)(=O)Cc3ccc(C)cc3)ncc2Cl)s1`, 4.24% (inactive); under `NC1=CC(=O)C(=O)c2cccnc21`, -3.3% (inactive). As to `CCOC(=O)N1CCN(Cc2nnc(-c3ccccc3Cl)o2)CC1`, the inhibition was 7.73% (inactive). In the case of `COc1ccc(CN2C(=O)C(CC(=O)NCCN3CCOCC3)CC(C(=O)N(C(C)C)C(C)C)=C2C)cc1` (stereo unspecified), the inhibition was -13.7% (inactive). The result for `Cc1ccn(CC(=O)NC2CCCN(Cc3ccccc3F)C2)n1` (stereo unspecified) reads 9% (inactive). As to `CCN(CC)C(=O)C(C)N1c2cccc3cccc(c23)S1(=O)=O` (stereo unspecified), the inhibition is 4.23% (inactive). The result for `Cc1ccc(C(=O)N2CCCc3ccccc32)c(Cl)c1` reads -5.91% (inactive); that for `CNC(=S)N/N=C/c1ccc(OCc2ccccc2)c(Br)c1`, 29.9% (active); that for `O=C(c1c(Cl)nc2sccn12)N1CCCc2ccccc21`, -2.96% (inactive). The result for `COc1ccc(CCNC(=O)CN(c2ccccc2)S(=O)(=O)c2ccccc2)cc1` reads 0.66% (inactive). The result for `N#CCCN(C(=O)Nc1ccc(Cl)c(Cl)c1)C1CCCCC1` reads 8.97% (inactive); that for `Cc1cccc2cc3c(N)c(C(=O)N4CCCc5ccccc54)sc3nc12`, 32.5% (active). As for `COc1ccc(S(=O)(=O)N2CCCCC2)cc1C(=O)NC1CCS(=O)(=O)C1` (stereo unspecified), the inhibition was -5.76% (inactive). Under `Cc1cc([N+](=O)[O-])ccc1NCc1cccc([N+](=O)[O-])c1` stands -1.82% (inactive).

For the molecule `COc1cc(C=NC2CCCCC2)ccc1O`, the inhibition was -10.8% (inactive).

In the case of `Cc1ccc(CS(=O)(=O)c2ncc(Cl)c(C(=O)Nc3nnc(C)s3)n2)cc1`, the inhibition is 12.2% (inactive). For the molecule `COc1ccc(-c2nc3cnccn3c2NC(C)(C)CC(C)(C)C)cc1O`, the inhibition is -0.94% (inactive). Turning to `CCN(Cc1ccncc1)C(=S)Nc1ccccc1C`, the inhibition was 3.02% (inactive).

With `O=C(Nc1ccc(F)cc1)c1ccc(S(=O)(=O)NCc2cccnc2)cc1`, the inhibition was -9.53% (inactive).

On to `CCOC(=O)c1cc(-c2sc(NC(=O)c3ccccc3)nc2C)n(CCO)n1`, for which the inhibition was 2.6% (inactive). For the molecule `O=C(CCN1CCN(C/C=C/c2ccccc2)CC1)Nc1ccccc1Cl`, the inhibition was 2.63% (inactive). Under `O=[N+]([O-])c1ccc(N/N=C/c2ccccc2)cc1` stands 21.1% (active). Consider `COc1ccc(-c2ccc(Nc3ccc(S(=O)(=O)N4CCCC4)cc3)nn2)cc1OC`, for which the inhibition was -1.95% (inactive).

Consider `C[C@H]1CN([C@@H](C)CO)S(=O)(=O)c2ccc(Br)cc2O[C@H]1CN(C)C(=O)c1cnccn1`, for which the inhibition was 5.72% (inactive). Under `CCCCCCNC(=O)O[C@]12C[C@@H](C(=O)OC)[C@@H](C(=O)OC)C[C@@]1(O)CN(S(=O)(=O)c1ccc(C)cc1)C2` stands -7.21% (inactive); under `NS(=O)(=O)c1ccc(CNC(=O)c2cc(S(=O)(=O)N3CCOCC3)ccc2N2CCCC2)cc1`, -5.7% (inactive); under `CCOc1cccc(=O)c2c(C)n(CC3CCCO3)c(C)c12` (stereo unspecified), 1.31% (inactive). Under `CCCCCCN1C[C@@H](O)[C@H](n2cc(COC(=O)c3ccccc3)nn2)C[C@@H]1c1ccc(Cl)cc1` stands -2.39% (inactive). Under `C[C@@H]1CN([C@@H](C)CO)C(=O)CCCn2nncc2CO[C@H]1CN(C)Cc1ccc(C(F)(F)F)cc1` stands -8.49% (inactive); under `CCN(CC)C(=O)C1=C(C)N(Cc2ccc(OC)cc2)C(=O)C(CC(=O)NCCCCc2ccccc2)C1` (stereo unspecified), -3.92% (inactive); under `Cc1ccc(S(=O)(=O)N2C[C@@H](C)[C@]3(C2)[C@H](O)[C@H](OC(=O)NCc2ccccc2)C[C@H]2C(=O)N(c4ccccc4)C(=O)[C@H]23)cc1`, -1.46% (inactive). Consider `COc1ccc([C@H]2N[C@]3(CCCN(Cc4ccco4)C3=O)[C@H]3C(=O)N(C)C(=O)[C@@H]23)cc1`, for which the inhibition was -4.25% (inactive). The result for `COc1cc(/C=C2\CCCc3c2nc2ccccc2c3C(=O)O)cc(Cl)c1O` reads -7.09% (inactive). The result for `COc1cccc2sc3cc(NCC[C@@H]4CCCN4C)ccc3c(=O)c12` reads 0.85% (inactive); that for `O=C(COC(=O)/C=C/c1cccs1)NC1CCCCC1`, 2.5% (inactive).

For `Cn1cnnc1SCc1nnc(-c2ccccc2Br)o1`, the inhibition was -5.92% (inactive).

Consider `Cc1ccc(-c2ccc(CN3C(C(C)C)C(=O)N(Cc4cn(CCC5OCCCO5)nn4)CCS3(=O)=O)cc2)cc1` (stereo unspecified), for which the inhibition was -5.52% (inactive). As for `CCOc1ccc(C2=CC(c3ccccc3)n3ncnc3N2)cc1` (stereo unspecified), the inhibition is 33.7% (active).

With `Cc1noc(C)c1NC(=O)N(C)C[C@@H]1Oc2cc(Br)ccc2S(=O)(=O)N([C@@H](C)CO)C[C@H]1C`, the inhibition is 6.19% (inactive). For the molecule `O=C(O)/C=C/c1ccc(S(=O)(=O)N2CCCCCC2)cc1`, the inhibition is -16.4% (inactive). The result for `COc1ccc(S(=O)(=O)N2CCN(CC(=O)N3CCNC3=O)CC2)cc1OC` reads 7.47% (inactive).
